For orientation: inhibition means the change of the read-out against control, counted positive when it falls.

The results in this text go back to ChEMBL document CHEMBL1961873, “Compounds: GSK PKIS; Assays: Nanosyn kinase panel” (2012).

The structures appear in SMILES notation.

Experiment [1] has as its target Sphingosine kinase 1 (Homo sapiens) (UniProt Q9NYA1). The conditions noted are these: at 1 µM.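 Also: mean SPHK1 inhibition value reported from the GSK PKIS kinase panel screen.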
In experiment [2] the target is T1, Sphingosine kinase 2 (Homo sapiens) (UniProt Q9NRA0).
T1 sequence (whole entry): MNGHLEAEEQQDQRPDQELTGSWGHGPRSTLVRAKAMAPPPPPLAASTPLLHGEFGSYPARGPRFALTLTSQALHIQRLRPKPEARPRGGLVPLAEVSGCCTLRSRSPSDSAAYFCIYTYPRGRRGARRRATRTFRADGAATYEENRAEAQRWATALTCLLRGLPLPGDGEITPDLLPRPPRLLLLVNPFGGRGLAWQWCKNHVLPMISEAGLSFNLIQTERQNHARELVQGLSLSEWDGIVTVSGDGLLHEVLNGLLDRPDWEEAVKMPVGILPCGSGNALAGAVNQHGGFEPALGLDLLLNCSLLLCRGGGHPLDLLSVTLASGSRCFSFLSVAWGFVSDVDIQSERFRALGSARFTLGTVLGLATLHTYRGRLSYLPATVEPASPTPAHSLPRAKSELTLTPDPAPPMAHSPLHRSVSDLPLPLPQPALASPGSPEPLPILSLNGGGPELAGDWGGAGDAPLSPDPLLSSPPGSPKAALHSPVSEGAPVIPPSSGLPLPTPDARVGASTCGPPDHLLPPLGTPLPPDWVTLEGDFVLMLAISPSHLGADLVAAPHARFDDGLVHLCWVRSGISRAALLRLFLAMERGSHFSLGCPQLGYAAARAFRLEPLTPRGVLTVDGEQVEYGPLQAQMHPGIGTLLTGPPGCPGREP
To be noted: at 0.1 µM.

Experiment [3] has as its target T1, Sphingosine kinase 2 (Homo sapiens). To be noted: at 1 µM.
Experiment [4] addresses Casein kinase II subunit alpha (Homo sapiens) (UniProt P68400). To be noted: at 0.1 µM.
Experiment [5] shares this target. To be noted: at 1 µM.
Experiment [6] addresses T2, Inhibitor of nuclear factor kappa-B kinase subunit alpha (Homo sapiens) (UniProt O15111).
T2 sequence (whole entry): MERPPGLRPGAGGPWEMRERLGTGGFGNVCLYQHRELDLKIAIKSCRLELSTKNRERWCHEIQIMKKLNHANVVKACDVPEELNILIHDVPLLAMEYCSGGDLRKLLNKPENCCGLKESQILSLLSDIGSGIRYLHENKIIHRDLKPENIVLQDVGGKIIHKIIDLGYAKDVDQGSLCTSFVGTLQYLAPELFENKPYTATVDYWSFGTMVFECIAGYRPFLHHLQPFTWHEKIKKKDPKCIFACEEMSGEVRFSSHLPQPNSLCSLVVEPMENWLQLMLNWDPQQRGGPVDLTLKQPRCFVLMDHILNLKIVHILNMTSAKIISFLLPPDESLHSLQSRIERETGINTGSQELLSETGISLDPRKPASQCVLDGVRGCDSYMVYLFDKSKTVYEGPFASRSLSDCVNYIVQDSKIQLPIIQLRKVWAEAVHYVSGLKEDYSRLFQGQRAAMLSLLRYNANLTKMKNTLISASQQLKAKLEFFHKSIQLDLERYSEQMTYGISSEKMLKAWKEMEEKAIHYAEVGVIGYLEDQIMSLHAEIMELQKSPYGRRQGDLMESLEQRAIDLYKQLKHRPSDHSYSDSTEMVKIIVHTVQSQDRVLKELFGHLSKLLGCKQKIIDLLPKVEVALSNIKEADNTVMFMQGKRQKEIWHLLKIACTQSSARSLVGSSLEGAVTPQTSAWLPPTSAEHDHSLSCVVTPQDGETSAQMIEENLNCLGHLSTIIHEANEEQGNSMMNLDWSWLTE
To be noted: at 0.1 µM.

For experiment [7], the target named is T2, Inhibitor of nuclear factor kappa-B kinase subunit alpha (Homo sapiens). The conditions noted are these: at 1 µM.
For experiment [8], the target named is T3, Inhibitor of nuclear factor kappa-B kinase subunit beta (Homo sapiens) (UniProt O14920).
T3 sequence (whole entry): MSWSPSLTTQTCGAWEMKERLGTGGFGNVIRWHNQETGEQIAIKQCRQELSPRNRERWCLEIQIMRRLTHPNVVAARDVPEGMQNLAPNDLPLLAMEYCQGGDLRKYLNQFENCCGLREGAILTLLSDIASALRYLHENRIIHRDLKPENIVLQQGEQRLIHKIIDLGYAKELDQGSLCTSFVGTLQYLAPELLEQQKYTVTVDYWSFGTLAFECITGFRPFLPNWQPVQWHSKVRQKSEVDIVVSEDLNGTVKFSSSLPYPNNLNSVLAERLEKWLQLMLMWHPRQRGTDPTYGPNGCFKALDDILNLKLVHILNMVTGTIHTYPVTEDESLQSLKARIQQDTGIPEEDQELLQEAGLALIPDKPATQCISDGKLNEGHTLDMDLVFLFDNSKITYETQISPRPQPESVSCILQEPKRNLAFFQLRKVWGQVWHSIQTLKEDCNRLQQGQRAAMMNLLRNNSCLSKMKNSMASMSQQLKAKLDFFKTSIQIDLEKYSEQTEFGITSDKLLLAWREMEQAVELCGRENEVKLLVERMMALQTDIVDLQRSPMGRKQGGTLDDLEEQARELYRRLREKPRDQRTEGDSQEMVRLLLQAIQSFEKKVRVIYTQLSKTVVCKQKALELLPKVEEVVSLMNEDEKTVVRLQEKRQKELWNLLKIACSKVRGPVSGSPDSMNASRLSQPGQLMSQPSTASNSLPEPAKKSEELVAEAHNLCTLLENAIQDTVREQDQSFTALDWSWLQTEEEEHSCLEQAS
To be noted: at 0.1 µM.

Experiment [9] deals with T3, Inhibitor of nuclear factor kappa-B kinase subunit beta (Homo sapiens). To be noted: at 1 µM.
Experiment [10] has as its target T4, Inhibitor of nuclear factor kappa-B kinase subunit epsilon (Homo sapiens) (UniProt Q14164).
T4 sequence (whole entry): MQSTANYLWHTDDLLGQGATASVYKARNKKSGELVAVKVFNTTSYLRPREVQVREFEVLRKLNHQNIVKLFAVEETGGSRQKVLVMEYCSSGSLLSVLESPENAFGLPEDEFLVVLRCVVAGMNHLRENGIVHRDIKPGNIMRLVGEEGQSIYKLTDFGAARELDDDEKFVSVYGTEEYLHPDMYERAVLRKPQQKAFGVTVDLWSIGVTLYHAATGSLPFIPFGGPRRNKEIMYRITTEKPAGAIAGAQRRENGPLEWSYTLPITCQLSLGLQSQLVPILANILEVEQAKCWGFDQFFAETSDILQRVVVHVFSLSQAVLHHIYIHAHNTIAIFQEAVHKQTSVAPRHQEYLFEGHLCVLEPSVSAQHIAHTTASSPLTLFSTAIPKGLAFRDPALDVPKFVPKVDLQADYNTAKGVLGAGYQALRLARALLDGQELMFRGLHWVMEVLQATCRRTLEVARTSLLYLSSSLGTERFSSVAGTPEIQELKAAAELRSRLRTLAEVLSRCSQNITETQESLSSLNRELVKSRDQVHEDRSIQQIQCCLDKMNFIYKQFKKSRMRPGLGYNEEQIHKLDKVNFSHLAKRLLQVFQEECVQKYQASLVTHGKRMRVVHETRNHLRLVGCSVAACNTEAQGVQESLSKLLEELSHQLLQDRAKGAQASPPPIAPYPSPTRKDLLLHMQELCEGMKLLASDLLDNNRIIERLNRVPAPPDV
The conditions noted are these: at 0.1 µM.

Experiment [11] has as its target T4, Inhibitor of nuclear factor kappa-B kinase subunit epsilon (Homo sapiens). The conditions noted are these: at 1 µM.
Experiment [12] has as its target T5, Serine/threonine-protein kinase Nek1 (Homo sapiens) (UniProt Q96PY6).
T5 sequence (whole entry): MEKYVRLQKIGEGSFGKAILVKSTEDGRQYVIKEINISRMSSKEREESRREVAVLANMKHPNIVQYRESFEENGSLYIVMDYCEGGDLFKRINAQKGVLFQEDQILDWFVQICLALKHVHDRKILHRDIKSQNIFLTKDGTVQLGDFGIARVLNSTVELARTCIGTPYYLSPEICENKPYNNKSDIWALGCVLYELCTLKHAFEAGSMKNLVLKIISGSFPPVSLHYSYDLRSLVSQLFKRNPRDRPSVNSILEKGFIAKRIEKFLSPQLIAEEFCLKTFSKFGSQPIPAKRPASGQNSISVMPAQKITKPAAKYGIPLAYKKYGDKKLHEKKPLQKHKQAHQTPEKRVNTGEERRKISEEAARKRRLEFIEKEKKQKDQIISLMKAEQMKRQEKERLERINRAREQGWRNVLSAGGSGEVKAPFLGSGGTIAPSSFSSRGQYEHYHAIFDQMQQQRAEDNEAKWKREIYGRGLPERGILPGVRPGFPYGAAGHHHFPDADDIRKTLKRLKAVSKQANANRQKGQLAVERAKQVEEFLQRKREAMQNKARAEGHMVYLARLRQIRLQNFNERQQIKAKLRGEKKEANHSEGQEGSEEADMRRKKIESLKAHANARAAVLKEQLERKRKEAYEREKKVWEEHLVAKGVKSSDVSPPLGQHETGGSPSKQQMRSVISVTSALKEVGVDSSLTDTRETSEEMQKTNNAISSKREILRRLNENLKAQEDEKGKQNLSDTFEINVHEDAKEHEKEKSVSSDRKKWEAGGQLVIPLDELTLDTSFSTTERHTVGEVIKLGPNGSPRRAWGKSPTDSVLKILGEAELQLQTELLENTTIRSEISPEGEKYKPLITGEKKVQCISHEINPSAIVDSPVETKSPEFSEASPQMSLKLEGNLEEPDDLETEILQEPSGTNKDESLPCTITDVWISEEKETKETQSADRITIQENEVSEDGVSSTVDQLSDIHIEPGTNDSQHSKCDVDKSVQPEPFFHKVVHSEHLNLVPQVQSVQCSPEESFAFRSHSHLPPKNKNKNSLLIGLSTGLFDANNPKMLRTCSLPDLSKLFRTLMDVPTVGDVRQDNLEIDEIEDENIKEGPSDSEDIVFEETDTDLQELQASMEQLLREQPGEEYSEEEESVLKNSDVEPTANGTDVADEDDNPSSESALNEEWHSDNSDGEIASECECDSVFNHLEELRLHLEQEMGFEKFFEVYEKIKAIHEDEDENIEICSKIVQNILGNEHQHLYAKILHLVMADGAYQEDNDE
To be noted: at 0.1 µM.

Experiment [13] deals with T5, Serine/threonine-protein kinase Nek1 (Homo sapiens). The conditions noted are these: at 1 µM.
Experiment [14] addresses T6, Serine/threonine-protein kinase Nek2 (Homo sapiens) (UniProt P51955).
T6 sequence (whole entry): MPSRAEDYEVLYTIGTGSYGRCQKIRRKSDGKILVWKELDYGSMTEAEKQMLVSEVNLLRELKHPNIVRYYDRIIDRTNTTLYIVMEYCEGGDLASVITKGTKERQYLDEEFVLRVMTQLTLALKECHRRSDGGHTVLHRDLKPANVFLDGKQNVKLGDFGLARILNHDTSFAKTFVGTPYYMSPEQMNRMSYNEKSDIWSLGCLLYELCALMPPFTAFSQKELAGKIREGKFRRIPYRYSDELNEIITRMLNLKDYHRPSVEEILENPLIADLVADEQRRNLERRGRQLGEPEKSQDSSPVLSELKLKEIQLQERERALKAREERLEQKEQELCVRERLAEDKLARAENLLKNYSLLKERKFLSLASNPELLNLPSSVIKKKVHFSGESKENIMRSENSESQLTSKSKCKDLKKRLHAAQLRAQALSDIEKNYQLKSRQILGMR
To be noted: at 0.1 µM.

The target of experiment [15] is T6, Serine/threonine-protein kinase Nek2 (Homo sapiens). The conditions noted are these: at 1 µM.
Experiment [16] has as its target Serine/threonine-protein kinase Nek6 (Homo sapiens) (UniProt Q9HC98). The conditions noted are these: at 0.1 µM.
For experiment [17] the target is unchanged. The conditions noted are these: at 1 µM.
The target of experiment [18] is Serine/threonine-protein kinase Nek7 (Homo sapiens) (UniProt Q8TDX7). The conditions noted are these: at 0.1 µM.
Sequence of Serine/threonine-protein kinase Nek7 (Homo sapiens) (Q8TDX7 whole entry, looked up): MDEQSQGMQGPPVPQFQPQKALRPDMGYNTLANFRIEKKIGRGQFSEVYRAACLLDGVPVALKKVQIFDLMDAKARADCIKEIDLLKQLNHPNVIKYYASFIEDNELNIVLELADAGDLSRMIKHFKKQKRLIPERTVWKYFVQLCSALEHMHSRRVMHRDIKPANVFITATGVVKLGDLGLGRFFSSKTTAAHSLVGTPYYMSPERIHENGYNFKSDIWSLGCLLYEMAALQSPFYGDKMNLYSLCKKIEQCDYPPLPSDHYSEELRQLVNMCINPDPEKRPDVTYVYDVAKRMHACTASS
Experiment [19] has the same target. To be noted: at 1 µM.
Experiment [20] has as its target T7, Serine/threonine-protein kinase Nek9 (Homo sapiens) (UniProt Q8TD19).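 Also: reported value is the mean percent inhibition of NEK9.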
T7 sequence (whole entry): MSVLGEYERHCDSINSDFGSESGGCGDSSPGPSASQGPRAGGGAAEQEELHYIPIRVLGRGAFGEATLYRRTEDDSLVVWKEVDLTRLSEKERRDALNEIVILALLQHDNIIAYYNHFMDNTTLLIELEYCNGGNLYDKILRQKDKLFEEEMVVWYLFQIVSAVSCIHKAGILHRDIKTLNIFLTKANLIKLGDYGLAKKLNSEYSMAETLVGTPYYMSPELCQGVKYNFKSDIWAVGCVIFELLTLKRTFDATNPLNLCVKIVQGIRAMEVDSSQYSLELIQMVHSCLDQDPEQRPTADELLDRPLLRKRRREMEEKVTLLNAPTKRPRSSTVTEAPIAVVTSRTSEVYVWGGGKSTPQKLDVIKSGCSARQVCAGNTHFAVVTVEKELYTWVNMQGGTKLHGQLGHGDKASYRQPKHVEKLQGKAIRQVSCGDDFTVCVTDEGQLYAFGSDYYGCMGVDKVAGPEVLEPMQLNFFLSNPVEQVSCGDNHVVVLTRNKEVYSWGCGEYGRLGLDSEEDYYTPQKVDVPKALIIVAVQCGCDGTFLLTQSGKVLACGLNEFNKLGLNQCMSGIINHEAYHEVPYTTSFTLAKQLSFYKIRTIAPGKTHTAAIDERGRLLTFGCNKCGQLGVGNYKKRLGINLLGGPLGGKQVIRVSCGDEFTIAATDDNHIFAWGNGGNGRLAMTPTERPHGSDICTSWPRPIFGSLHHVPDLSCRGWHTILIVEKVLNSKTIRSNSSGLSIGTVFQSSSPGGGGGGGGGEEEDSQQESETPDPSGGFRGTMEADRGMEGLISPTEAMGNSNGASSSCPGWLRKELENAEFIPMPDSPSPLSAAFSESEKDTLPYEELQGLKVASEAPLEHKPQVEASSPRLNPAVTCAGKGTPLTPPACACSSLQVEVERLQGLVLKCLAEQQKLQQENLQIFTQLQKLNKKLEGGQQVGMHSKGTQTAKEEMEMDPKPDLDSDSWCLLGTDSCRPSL
The conditions noted are these: at 0.1 µM.

Sequence of Serine/threonine-protein kinase Nek6 (Homo sapiens) (Q9HC98 whole entry): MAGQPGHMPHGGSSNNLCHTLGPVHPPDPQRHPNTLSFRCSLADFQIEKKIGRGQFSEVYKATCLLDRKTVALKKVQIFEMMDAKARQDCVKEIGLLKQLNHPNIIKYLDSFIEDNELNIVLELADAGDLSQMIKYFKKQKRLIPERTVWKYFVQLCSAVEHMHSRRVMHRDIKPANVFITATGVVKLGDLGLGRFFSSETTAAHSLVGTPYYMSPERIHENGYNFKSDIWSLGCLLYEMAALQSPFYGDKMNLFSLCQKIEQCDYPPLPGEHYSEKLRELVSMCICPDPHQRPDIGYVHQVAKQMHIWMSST
Sequence of Casein kinase II subunit alpha (Homo sapiens) (P68400 whole entry, looked up): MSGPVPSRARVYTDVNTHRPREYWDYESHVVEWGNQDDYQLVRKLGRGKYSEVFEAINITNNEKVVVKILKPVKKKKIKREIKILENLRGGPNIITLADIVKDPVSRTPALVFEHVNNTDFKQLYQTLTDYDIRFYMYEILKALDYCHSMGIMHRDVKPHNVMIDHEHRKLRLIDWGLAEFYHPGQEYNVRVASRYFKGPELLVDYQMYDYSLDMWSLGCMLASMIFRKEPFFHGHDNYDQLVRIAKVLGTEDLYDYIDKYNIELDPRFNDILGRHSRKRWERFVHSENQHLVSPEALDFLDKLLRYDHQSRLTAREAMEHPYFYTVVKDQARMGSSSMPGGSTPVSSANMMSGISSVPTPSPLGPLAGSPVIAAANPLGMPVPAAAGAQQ
Sequence of Sphingosine kinase 1 (Homo sapiens) (Q9NYA1 whole entry): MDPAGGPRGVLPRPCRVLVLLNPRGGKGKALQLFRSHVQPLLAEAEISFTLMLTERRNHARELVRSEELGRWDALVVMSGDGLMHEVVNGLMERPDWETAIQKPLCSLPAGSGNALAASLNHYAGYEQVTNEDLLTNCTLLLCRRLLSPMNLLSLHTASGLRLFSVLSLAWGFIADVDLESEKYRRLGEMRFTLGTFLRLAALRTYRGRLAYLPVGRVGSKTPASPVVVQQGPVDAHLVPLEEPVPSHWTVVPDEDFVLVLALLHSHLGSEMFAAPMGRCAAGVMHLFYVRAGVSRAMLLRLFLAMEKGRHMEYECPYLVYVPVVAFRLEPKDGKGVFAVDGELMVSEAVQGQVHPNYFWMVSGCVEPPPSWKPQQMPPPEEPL

In the case of `CCNC(=O)O[C@H]1CN[C@H](C#Cc2cc3ncnc(Nc4ccc(OCc5cccc(F)c5)c(Cl)c4)c3s2)C1`, the inhibition is -0.72% in experiment [1]; 0.52% in experiment [2]; -3.06% in [3]; 0.94% in experiment [4]; -1.06% in experiment [5]; 2.78% in experiment [6]. Also, the inhibition in experiment [7] was -6.68%; in experiment [8] it was 3.34%; in [9] it was 1.97%; in experiment [10], 2.87%; in [11] it was 2.76%; in [12] it was 1.8%. Moreover, the inhibition in [13] was 2.36%; in experiment [14], 3.33%; in experiment [15] it was 6.2%; in experiment [16], 3.89%; in experiment [17] it was 0.56%; in [18], 3.85%. Also, the inhibition stood at 3.51% in [19] and 12% in experiment [20].
